High-throughput results deposited in PubChem BioAssay by National Center for Advancing Translational Sciences (NCATS).
TDP1 cell noCPT = qHTS for Inhibitors of human tyrosyl-DNA phosphodiesterase 1 (TDP1): qHTS in cells in absence of CPT. DT40 Tdp1-/- hTDP1 cells, no CPT, ATP luminescence, 48 h. Potency, µM (series often up to 46.2 µM), without a hit: at the highest dose activity change, negative = growth inhibition, usual class: inhibitors. hit rate 15% among 420,000. AID 686978, 2013; further: potency means the concentration at half of the fitted maximal effect; nearly all actives have a fitted effect of over 55% in size
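Luminescent ATP content (CellTiter-Glo) served as the growth readout. Knockout chicken DT40 cells expressing human TDP1 were exposed to compounds without camptothecin for a minimum 48 hr at 37 °C.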
HT1080 IDH1KD tx = HT-1080 IDH1 knockdown cell toxicity (counter line). hit rate 2% among 360,000. Potency, µM (top dose mostly 46.1 µM), inactives show at the top dose activity, negative = toxicity, hits mostly cytotoxic. HT-1080 IDH1 knockdown viability, ATP luminescence, 48 h;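 further: potency means the concentration at half of the fitted maximal effect; 0% = DMSO wells and -100% = cell-free medium wells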
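IDH1KD HT-1080 cells, 750/well, RPMI + 5% FBS; compound pinned after 2 h settling; 48 h, 37 °C; CellTiter-Glo luminescence; % activity normalised to DMSO and no-cell wells; curves fitted, classed by r2 and efficacy.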
IL-1B inflam inh = inflammasome signaling inhibition, IL-1 beta readout | THP-1 LPS/ATP IL-1B secretion, AlphaLISA, 16 h; active compounds read low | activity change, % at 57.5 µM | hit rate 4.7% among 360,000 | AID 743279; in the data active means activity change below about -50%; inconclusive means mostly about -30% to -49%
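THP-1 cells pretreated 1 hr with compounds (up to 57.5 uM final), then stimulated with LPS (250 ng/mL final) plus ATP (1.25 mM final); secreted IL-1B measured by AlphaLISA after 16 hr, decreased signal indicating inhibition.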
DT40 TDP1 CPT = DT40-hTDP1 cell growth loss with CPT; hit rate 12% among 420,000; chicken DT40 Tdp1-/-;hTDP1 cells + 20 nM CPT, ATP luminescence, 48 h; Potency, µM (titrated, usually from 46.2 µM), without a hit: at the highest dose activity change, negative = growth inhibition, most hits filed as inhibitors; AID 686979; further: potency means the concentration at half of the fitted maximal effect; nearly all actives have a fitted effect of over 55% in size
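Cell growth measured by CellTiter-Glo luminescence after a minimum 48 h, 37 C compound exposure with 20 nM CPT in Tdp1-knockout DT40 cells stably expressing hTDP1, seeded 400/well; qHTS titration format.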
HT1080NT lethal = kills 2HG-producing HT-1080-NT fibrosarcoma cells | HT-1080-NT fibrosarcoma viability, CellTiter-Glo ATP luminescence, 48 h | Potency, µM (series often up to 46.1 µM), for the others: at the top dose activity, negative = less viability, hits mostly cytotoxic | hit rate 1.6% among 360,000;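 further: NT is the 2HG producing partner of a matched IDH1 knockdown line; potency means the concentration at half of the fitted maximal effect; 0% = DMSO-treated cells and -100% = media-only wells without cells; nearly all actives have a fitted effect of over 55% in size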
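Read-out is CellTiter-Glo luminescence after 10 minutes at room temperature, following 48 hours' compound treatment of HT-1080-NT cells (750 cells/well, RPMI, 5% FBS, 37 degrees C).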
* hit, by the source's call; ? = inconclusive; nt = not tested or not shown; [ ] = remark or other dose. Sampled rows, rich in hits. Any-hit rate of the full collection: about 19%. Unless noted, the call rests on the fitted dose curve; in most records, active means well fitted curve in the direction sought with a large enough effect; inconclusive means small, poorly fitted or top-dose-only effect, or another doubt; inactive means no such curve, though single readings can be large; an effect the other way counts as inactive or inconclusive. Unless noted, on the % scale 0 is the no-effect control and ±100 the full control effect.

SMILES	TDP1 cell noCPT	HT1080 IDH1KD tx	IL-1B inflam inh	DT40 TDP1 CPT	HT1080NT lethal
O=C1OCC=C1NNC(=O)c1cccnc1	-12%	-2%	-1	-11%	-3%
Cc1ccc(NC(=O)c2cc(-c3cc(F)ccc3OCC3CCCO3)n[nH]2)cc1NS(C)(=O)=O (stereo not drawn)	15µM*	?	-4	15µM*	?
CCN(CC)S(=O)(=O)c1nnc(NC(=O)COc2ccccc2F)s1	-28%	nt	nt	-12%	nt
CCOP(=O)(OCC)c1nc(-c2ccc(Cl)cc2Cl)oc1N1CCCCC1	18µM*	23µM*	-113*	12µM*	18µM*
Cc1ccc2nc(-c3ccccn3)c(Nc3ccc(F)cc3)n2c1	2.3µM*	nt	nt	2.1µM*	nt
CC1(C)Cc2ccccc2-c2nnc(SCC(=O)N3CCc4ccccc43)n21	?	?	5	?	-19%
CN(CC(=O)Nc1ccc(OC(F)(F)F)cc1)C(=O)Cc1cccs1	?	-8%	16	?	2%
CCCCOc1ccc(CC(=O)N(C)OC)cc1	-29%	nt	nt	-4%	nt
O=C(Nc1ccc2nc3n(c(=O)c2c1)CCCCC3)c1cc([N+](=O)[O-])ccc1F	2.6µM*	?	-93*	6.5µM*	?
Nc1cccc2c1C(=O)N(C(=O)c1ccco1)C2=O	3%	11%	2	46%	?
Cc1ccc2nc(-c3ccco3)c(CC(C)(C)C)n2c1	9.2µM*	8%	12	10µM*	-2%
Cc1cc(NC(=O)CS(=O)(=O)c2ccc(Cl)cc2)no1	-10%	10%	-4	12%	14%
Nc1cc(N)c(OCC(F)(F)F)cc1OCC(F)(F)F	9.2µM*	-6%	-5	2.6µM*	-3%
c1cc2c(cc1C1CCCCC1)c1c3n2CCN=C3CCC1	?	?	?	?	21µM*
Cc1ccc2nc(N3C(=O)CNC3=S)sc2c1	?	16µM*	nt	15µM*	?
COc1ccc(-c2n(Cc3ccccc3)c3ccccc3[n+]2Cc2ccccc2)cc1	0.26µM*	5.8µM*	-87*	0.46µM*	4.6µM*
Cc1cc2nc(C3CCCCC3)c(Cc3cccc(F)c3)n2c(C)c1Br	?	-28%	12	16µM*	-27%
COc1ccc(O)c(C(=O)CC(=O)c2ccccc2C)c1	5.8µM*	?	29	7.3µM*	-2%
Cc1cccc(N2CCN(C(=O)c3ccc4c(Cl)c5c(nc4c3)CCCC5)CC2C)c1 (stereo not drawn)	?	nt	nt	-25%	nt
OC(c1ccccc1)c1nc2ccccc2s1 (stereo not drawn)	?	-2%	4	23µM*	-4%
Cc1ccccc1NC(=O)NC1(C(=O)NCc2ccco2)CCCCC1	-5%	17%	-16	2%	4%
COC(=O)CN1C(=O)CSc2ccc(S(=O)(=O)Nc3cccc(Br)c3)cc21	?	nt	nt	-20%	nt
Cc1cc(S(=O)(=O)NC(C)c2nnc3ccccn23)ccc1Br (stereo not drawn)	7%	3%	11	-3%	2%
CCN1C(=NCCCCO)N[C@@H](c2cccc(C(F)(F)F)c2)C(C(=O)OC)=C1C	-20%	-10%	-23	?	-8%
CN(CCOc1ccc(Br)cc1)C(=O)CNC(=O)c1ccc2ccccc2c1	?	-26%	-91*	-16%	-9%
SMILES	TDP1 cell noCPT	HT1080 IDH1KD tx	IL-1B inflam inh	DT40 TDP1 CPT	HT1080NT lethal
CN1CCN(C(=O)c2cc3c(c(-c4cccc(-c5cc6ccccc6o5)c4)n2)[C@H](CCO)N(S(=O)C(C)(C)C)C3)CC1 (stereo partly drawn)	?	-19%	0	?	-23%
COc1ccccc1NC(=O)c1cc2c([nH]c1=O)CC(C)(C)CC2=O	-2%	nt	nt	-1%	nt
Cc1cccc(Nc2nc(N)c([N+](=O)[O-])c(N3CCCC(C)C3)n2)c1 (stereo not drawn)	10µM*	?	-103*	13µM*	?
COc1ccc(C(=O)Cn2c(C)nc([N+](=O)[O-])c2Br)cc1	23µM*	?	nt	7.3µM*	?
O=C(c1cc(-c2ccco2)on1)N1CCN(C(c2ccccc2)c2ccccc2)CC1	16µM*	?	-9	16µM*	?
COc1ccccc1Cc1c(-c2ccc(C#N)cc2)nc2c(Cl)cc(C(F)(F)F)cn12	15µM*	-3%	28	23µM*	-9%
CCOC(=O)c1c(C)[nH]c(C(=O)CN(C)CC(=O)Nc2ccccc2Cl)c1C	21µM*	-9%	14	?	-7%
NC(=O)NCC(N)C(=O)O (stereo not drawn)	-5%	nt	nt	1%	nt
COc1ccc(-c2noc(-c3ccc(N4CCN(C)CC4)c([N+](=O)[O-])c3)n2)cc1OC	3.3µM*	nt	nt	5.2µM*	nt
CN1CCN(c2ncc3nc(-c4ccc(Cl)cc4)c(=O)n(CCC#N)c3n2)CC1	16µM*	nt	nt	?	nt
O=C(O)c1cccc(Nc2nc3ccccc3nc2NS(=O)(=O)c2ccc(F)cc2)c1	6%	-1%	21	1%	-2%
CCC(=O)NC(=S)Nc1ccc(NC(=O)COc2ccc([N+](=O)[O-])cc2)cc1	23µM*	-5%	-14	?	-9%
CC(=O)NNC(=O)c1cc2c3ccccc3n(C)c2s1	-2%	-1%	10	5%	-5%
Oc1ccccc1C1N=C(c2ccccc2)NC(c2ccccc2)=N1	2%	1%	-55*	-16%	9%
O=C(NCCC(=O)N1CCC2(CC1)NCCc1[nH]cnc12)c1ccc(F)c(F)c1	5%	-2%	5	-12%	-1%
COc1ccc(NC(=O)COC(=O)CC23CC4CC(CC(C4)C2)C3)c([N+](=O)[O-])c1	?	-8%	0	?	-3%
CN1CCN(c2nc(-c3cccnc3)nc3scc(-c4ccccc4)c23)CC1	23µM*	-9%	-52*	?	?
O=C(Nc1ccc([N+](=O)[O-])cc1)N1CCc2ccccc2C1	?	12µM*	-90*	-23%	-2%
O=S(=O)(Cc1ccccc1)N1CCN(Cc2ccccc2)CC1	-17%	-4%	0	-30%	-8%[9.24 µM]
Cc1nc2ccc(S(=O)(=O)N(C)CC(=O)Nc3ccc(Br)c(C)c3)cc2s1	16µM*	nt	nt	?	nt
O=C(Nc1nccs1)c1cccc(N2C(=O)c3cccc4c([N+](=O)[O-])ccc(c34)C2=O)c1	3.7µM*	16µM*	-106*	5.2µM*	21µM*
